Screens from PubChem.
KB-V1 MDR tox: KB-V1 MDR subline cytotoxicity. KB-V1 MDR cells viability, CellTiter-Glo, 72 h. Potency, µM (top dose mostly 46.1 µM), usual class: cytotoxic. 400,000 compounds, 3.4% hits. AID 1347076; also: % is scaled to controls: 0 for no effect and ±100 for the full control effect; nearly all actives have a fitted effect of over 60% in size
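KB-V1, DMEM (no phenol red) + 10% FBS; cpd pin-transferred, titration series; 72 h, 37 degrees C; CellTiter-Glo, luminescence. Data normalized, curve-fit.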
HT1080NT lethal: kills 2HG-producing HT-1080-NT fibrosarcoma cells; Potency, µM (doses to about 46.1 µM), for inactives: at the highest dose activity, negative = less viability, most hits filed as cytotoxic; AID 686970; HT-1080-NT fibrosarcoma viability, CellTiter-Glo ATP luminescence, 48 h; 360,000 compounds, 1.6% hits;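 also: NT is the 2HG producing partner of a matched IDH1 knockdown line; 0% = DMSO-treated cells and -100% = media-only wells without cells; nearly all actives have a fitted effect of over 55% in size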
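Luminescent CellTiter-Glo readout after 48 hours of compound exposure at 37 degrees C defined viability of HT-1080-NT cells. Activity was normalized to DMSO wells and cell-free media wells; concentration-response curves were fitted and assigned curve classes.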
KB-3-1 tox: KB-3-1 parental cell cytotoxicity | KB-3-1 viability, CellTiter-Glo ATP luminescence, 72 h | Potency, µM (series often up to 46.1 µM), most hits filed as cytotoxic | 400,000 compounds, 1.4% hits | AID 1347075; also: % is scaled to controls: 0 for no effect and ±100 for the full control effect; nearly all actives have a fitted effect of over 60% in size
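Cytotoxicity measured as CellTiter-Glo luminescence after 72 h at 37 C. Compound titrations were pinned onto drug-naive KB-3-1 parental adenocarcinoma cells grown in DMEM with 10% FBS, and normalized data fitted to concentration-response curves.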
SW480 rerep: induces DNA re-replication in SW480 colon adenocarcinoma cells; SW480 DNA re-replication, Hoechst DNA content imaging, 48 h; Potency, µM (titrated, usually from 46.1 µM), inactives show at the top dose re-replication activation, most hits filed as activators; 340,000 compounds, 1.8% hits; also: % of control where 0% means no effect; nearly all actives have a fitted effect of over 55% in size
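Image-based DNA-content assay: after two days of treatment, nuclei were labelled with the DNA dye Hoechst and imaged, and hits were compounds raising the count of nuclei showing high fluorescence intensity.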
MCF10A rerep: inducers of DNA re-replication in MCF 10A breast cells. AID 624296. MCF 10A DNA re-replication, Hoechst nuclear intensity, 48 h. Potency, µM (doses to about 46.1 µM), for the others: at the top dose activity, positive = re-replication, usual class: activators. 350,000 compounds, 2.9% hits; also: % of control where 0% means no effect; nearly all actives have a fitted effect of over 50% in size
HT1080 IDH1KD tx: kills HT-1080 cells with IDH1 knockdown; HT-1080 IDH1 knockdown viability, ATP luminescence, 48 h; Potency, µM (titrated, usually from 46.1 µM), inactives show top-dose activity, negative = toxicity, hits mostly cytotoxic; 360,000 compounds, 2% hits; AID 686971;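 also: 0% = DMSO wells and -100% = cell-free medium wells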
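IDH1KD HT-1080 cells, 750/well, RPMI + 5% FBS; compound pinned after 2 h settling; 48 h, 37 °C; CellTiter-Glo luminescence; % activity normalised to DMSO and no-cell wells; curves fitted, classed by r2 and efficacy.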
The depositor's hits bear a star; i = inactive; ? = inconclusive; / = no result given; [ ] = dose if it differs, or a comment. In the library only some 7.9% were active in any assay of this set; here they are far more common. Calls follow the shape of the dose curve; as a rule, active = well fitted curve in the direction sought with a large enough effect; inconclusive = small, poorly fitted or top-dose-only effect, or another doubt; inactive = no such curve, though single readings can be large; an effect the other way counts as inactive or inconclusive. Potency is read from the fitted curve at half-maximal effect.

SMILES	KB-V1 MDR tox	HT1080NT lethal	KB-3-1 tox	SW480 rerep	MCF10A rerep	HT1080 IDH1KD tx
CCN(CC)S(=O)(=O)c1c(OC)cc(C)c(Cl)c1C	i	-2.5%	i	1.16µM*	18.6%	-2.2%
CCOC(=O)C1(Cc2cccc(Cl)c2)CCCN(C(=O)c2cc(C(C)C)nn2C)C1 (stereo unspecified)	/	-3.3%	/	23.4%	?	-6.5%
CCC1CCCCN1C(=O)COC(=O)CSc1ccc(C(N)=O)cc1[N+](=O)[O-] (stereo unspecified)	i	1.4%	i	-4.9%	-6.4%	10.0%
COc1ccc(S(=O)(=O)N2CCC(NC(=O)Nc3ccc(C)cc3)CC2)cc1	18.4µM*	-2.0%	i	1.3%	0.1%	7.0%
Cc1ccc(C(=O)NNC(=O)c2ccc(S(=O)(=O)N3CCCCC3)cc2)cc1	i	-0.1%	i	16.4µM*	?	?
Cc1ccc2oc(C(=O)N3CCC(O)(c4ccccc4)CC3)c(C)c2c1	i	4.9%	i	-4.3%	0.4%	3.9%
COC(=O)C1=C(C)N(Cc2ccc(C)cc2)C(=O)/C1=C\c1cc(OC)c(OC)c(OC)c1	?	?	i	?	?	16.4µM*
CNc1ccc(Br)cc(C(=O)/C=C/c2ccc(OC)cc2)c1=O	?	0.2%	?	-5.9%	?	3.2%
Cc1cc(=O)[nH]c(N=N/C(=N/Nc2ccc(O)cc2)c2ccccc2)n1	i	-18.9%	?	-1.8%[9.22 µM]	?	?
Cc1cc(SCC(=O)c2cccs2)n2nc(C)c(-c3ccccc3)c2n1	20.6µM*	-7.3%	i	?	?	?
Cc1cccc(Cn2c(-c3ccccc3)nc3ccccc32)c1	i	/	?	/	/	/
N#Cc1nnn2c1nc(N)c1c(F)cccc12	2.91µM*	6.6%	?	-1.6%	5.0%	16.0%
Cc1ccc(NC(=O)CNC(=O)c2ccco2)c(Cl)c1	i	1.9%	i	-7.5%	4.4%	5.4%
COC(=O)[C@]12CCCCC=C1N(Cc1ccc(Cl)cc1Cl)C(=O)[C@H](CC(=O)NCc1ccc(OC)c(OC)c1)C2	?	?	?	/	/	13µM*
COc1ccc(/C=C/C(=O)NC(=S)NNC(=O)c2cccs2)cc1	?	?	?	23.1µM*	10.3µM*	?
Cc1cc(C)c(C(=O)/C=C/C=C/c2ccccc2)c(=O)[nH]1	i	-3.5%	i	-0.7%	?	-3.3%
C=CCn1c(C)cc(C(=O)CSc2nc3ccccc3o2)c1C	14.6µM*	-3.2%	?	?	23.1µM*	-5.6%
CC1=NN(C(=O)c2ccoc2C)C(O)(C(F)(F)F)C1 (stereo unspecified)	i	14.4%	i	-56.2%	?	3.4%
CC(=O)Nc1ccc(S(=O)(=O)NCCSCc2ccc(Cl)cc2Cl)cc1	?	-26.3%	?	-1.6%	12.6µM*	?
COc1ccc(/C=N/Nc2cc(C)nc3ccccc23)cc1	?	18.4µM*	14.6µM*	4.11µM*	1.64µM*	?
Cc1cccc(N(CC(=O)Nc2ccc(F)cc2)S(C)(=O)=O)c1	16.4µM*	7.7%	i	6.3%	-0.7%	11.2%
CCCCn1nc(C(=O)NC2CCCCCC2)c2ccccc2c1=O	/	11.3%	/	-0.8%	-7.5%	3.9%
COc1ccc(NC(=O)CCc2c(C)nn(-c3ccc(N4CCOCC4)nn3)c2C)cc1Cl	i	/	i	/	/	/
Cc1ccc2c(c1)N(C(=O)CCC(=O)NCc1ccccc1Cl)CC(C)O2 (stereo unspecified)	i	/	i	/	/	/
COc1cccc2c1C(=O)c1c(O)c3c(c(O)c1C2=O)C[C@@](O)(C(=O)CO)C[C@@H]3OC1CC(N)C(O)C(C)O1 (stereo partly specified)	/	?	?	-9.7%	?	4.61µM*
SMILES	KB-V1 MDR tox	HT1080NT lethal	KB-3-1 tox	SW480 rerep	MCF10A rerep	HT1080 IDH1KD tx
CC(=O)NC(Cc1ccc(Cl)cc1)C(=O)NCC(N)C(=O)c1ccccc1 (stereo unspecified)	/	8.8%	/	/	/	9.8%
CC1=NN(C(=O)c2ccc(Cn3nc(C)c([N+](=O)[O-])c3C)cc2)C(O)(C(F)(F)F)C1 (stereo unspecified)	9.2µM*	4.47µM*	i	15.5%	?	1.78µM*
CC(=O)OCc1cnc(C)c2oc(=O)c(C(=O)Nc3ccc(F)cc3C)cc12	i	/	i	/	/	/
CCCc1c(-c2cccc(F)c2)ncn1Cc1ccccc1OC	?	?	i	/	/	?
CN(C)CCCN1C(=O)c2cccc3c(Br)ccc(c23)C1=O	?	-7.2%	?	?	7.31µM*	-17.2%
CCOC(=O)C1=CCC(c2cccc(Cl)c2)N(S(=O)(=O)c2ccc(C)cc2)C1 (stereo unspecified)	?	-18.0%	i	/	/	?
CC(=O)Nc1ccc(NC2=C(Cl)C(=O)c3ccccc3C2=O)cc1	?	4.61µM*	16.4µM*	5.17µM*	?	2.91µM*
O=C(c1cc([N+](=O)[O-])ccc1N1CCOCC1)N1CCCCC1	i	10.8%	?	-5.2%	3.1%	10.3%
CCOc1ccc(-c2noc(CCCC(=O)NC3CCCC3)n2)cc1OC	8.2µM*	1.0%	i	-8.9%	-0.4%	-6.0%
CCOc1ccccc1NC(=O)CN1C(=O)C2(SCC(=O)N2c2cccc(F)c2)c2ccccc21 (stereo unspecified)	i	/	i	/	/	/
